High-throughput results: PubChem, National Center for Advancing Translational Sciences (NCATS)
MCF10A rereplic = A quantitative high throughput screen for small molecules that induce DNA re-replication in MCF 10a normal breast cells; MCF 10A DNA re-replication, Hoechst nuclear intensity, 48 h; Potency, µM (titrated, usually from 46.1 µM), inactives show top-dose activity, positive = re-replication, actives largely listed as activators; AID 624296, 2012; 350,000 tested, 2.9% active; note: potency is the fitted concentration of half-maximal effect; % of control where 0% means no effect; nearly all actives have a fitted effect of over 50% in size
Chronic BCR inh = qHTS Assay to Find Inhibitors of Chronic Active B-Cell Receptor Signaling | 340,000 tested, 0.05% active | ABC-DLBCL IkBa-CBG/CBR reporter, luminescence ratio, 4 h | AID 493014, 2011 | Potency, µM (titrated, usually from 46.1 µM), for the others: at the top dose activity change, negative = inhibition, usual class: inhibitors; active = well fitted inhibition curve with a large enough effect in the signal ratio, with a control signal flat, not every such curve was filed as active; inconclusive = small, poorly fitted or top-dose-only effect, or effect the other way, or a change in a side signal; the % refers to the signal ratio;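 note: potency is the fitted concentration of half-maximal effect; plate controls were basal doxycycline-induced cells for no effect and cells given 10 µM MG132 for full effect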
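Concentration-response series (up to 46 uM) were applied to TMD8 dual-reporter cells for 4 h at 37C with doxycycline. Green/red ratio, after filter-overlap correction, defined %Activity; red signal alone was normalised to basal cells and zero luminescence.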
Gal4-VP16 FLuc = VP16 counterscreen qHTS for inhibitors of ROR gamma transcriptional activity | AID 2546, 2010 | 310,000 tested, 3.5% active | Drosophila S2 Gal4-VP16 UAS-luciferase, luminescence, 20 h | Potency, µM (top dose mostly 53.6 µM), inactives show at the highest dose activity, negative = inhibition, actives largely listed as inhibitors;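 note: Gal4-VP16 expression switched on by copper sulfate through the metallothionein promoter; potency is the fitted concentration of half-maximal effect; % is set by controls: 0 for no effect and ±100 for the full control effect; nearly all actives have a fitted effect of over 50% in size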
SW480 rerep = A quantitative high throughput screen for small molecules that induce DNA re-replication in SW480 colon adenocarcinoma cells; Potency, µM (doses to about 46.1 µM), without a hit: top-dose re-replication activation, usual class: activators; AID 624297, 2012; SW480 DNA re-replication, Hoechst DNA content imaging, 48 h; 340,000 tested, 1.8% active; note: potency is the fitted concentration of half-maximal effect; % of control where 0% means no effect; nearly all actives have a fitted effect of over 55% in size
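SW480 cells exposed to compounds for 48 hr at 37 C, 5% CO2, then Hoechst-stained 40 min. Nuclear DNA content imaged by fluorescence scanning (405 nm excitation, 500-530 nm emission); re-replication scored as increased high-intensity nuclei.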
RORgamma inh = qHTS for inhibitors of ROR gamma transcriptional activity | Nuclear receptor ROR-gamma (Mus musculus), P51450 | Drosophila S2 Gal4-RORgamma UAS-luciferase reporter, 20 h | Potency, µM (titrated, usually from 53.6 µM), for the others: top-dose activity change, negative = inhibition, actives largely listed as inhibitors | 310,000 tested, 5.4% active; note: potency is the fitted concentration of half-maximal effect; % is set by controls: 0 for no effect and ±100 for the full control effect; nearly all actives have a fitted effect of over 60% in size
Target sequence (P51450 whole entry, looked up, the tested form may be a part): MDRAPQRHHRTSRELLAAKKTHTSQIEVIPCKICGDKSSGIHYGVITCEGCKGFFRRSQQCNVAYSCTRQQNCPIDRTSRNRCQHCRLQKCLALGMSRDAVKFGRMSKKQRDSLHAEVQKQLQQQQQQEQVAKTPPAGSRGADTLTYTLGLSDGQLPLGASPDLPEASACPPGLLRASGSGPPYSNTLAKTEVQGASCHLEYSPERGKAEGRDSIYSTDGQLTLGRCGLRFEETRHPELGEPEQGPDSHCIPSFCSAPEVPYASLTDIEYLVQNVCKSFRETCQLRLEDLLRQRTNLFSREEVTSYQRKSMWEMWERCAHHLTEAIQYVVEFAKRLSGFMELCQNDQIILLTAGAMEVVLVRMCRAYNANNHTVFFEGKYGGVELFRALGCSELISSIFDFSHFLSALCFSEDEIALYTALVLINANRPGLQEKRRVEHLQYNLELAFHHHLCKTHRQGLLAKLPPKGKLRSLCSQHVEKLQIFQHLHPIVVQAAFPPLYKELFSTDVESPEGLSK
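Read-out: Photinus luciferase luminescence; inhibitors lower reporter signal. Insect Schneider cells with Gal4-ROR gamma fusion under metallothionein promoter, UAS reporter; 700 uM final copper sulfate induction, 20 hr, ambient temperature.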
Giardia killer = Small Molecules that selectively kill Giardia lamblia: qHTS; 340,000 tested, 0.15% active; Giardia lamblia trophozoite viability; AID 540267, 2011; activity change, % at 7.66 µM, hits read low; in the data active = activity change below about -80%; inconclusive = between about -30% and that limit;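 note: parasites exposed to compound for two days anaerobically before the ATP read; % is set by controls: 0 for no effect and ±100 for the full control effect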
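Trophozoite viability was measured as ATP-dependent luminescence, read 15-30 min after reagent addition. Before that, parasites at 100 cells/well were exposed to compounds for 48 h, anaerobically, at 37 deg C.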
The depositor's hits bear a star; [ ] = dose if it differs, or a comment. The list is not random: actives were taken first. Their share in the collection is about 8.3%. Unless noted, calls come from the whole dose curve; as a rule, active = well fitted curve in the direction sought with a large enough effect; inconclusive = small, poorly fitted or top-dose-only effect, or another doubt; inactive = no such curve, though single readings can be large; an effect the other way counts as inactive or inconclusive.

CC1CSc2ccccc2NC1=S (centres undefined) was read as MCF10A rereplic 1%, Chronic BCR inh -25%, Gal4-VP16 FLuc 7.9µM*, SW480 rerep -2%, RORgamma inh 7.1µM* and Giardia killer -3.
For COc1ccc(C(=O)NC(=S)NNC(=O)c2ccc(C)cc2)cc1 the results were MCF10A rereplic 9%, SW480 rerep -1% and Giardia killer -2.
For C/C1=C\CCC2C(/C=C(\C)CC1)OC(=O)C2CN1CCCCC1 (centres undefined) the results were MCF10A rereplic inconclusive, Chronic BCR inh inconclusive, Gal4-VP16 FLuc 8%, SW480 rerep 21µM*, RORgamma inh 11% and Giardia killer 10.
`NC(=O)C1CCN(C(=O)C(Cc2ccccc2)NC(=O)c2ccccc2)CC1` (centres undefined) gave MCF10A rereplic 27%, Chronic BCR inh 7%, SW480 rerep 21µM* and Giardia killer 12.
`COc1ccc(N/C(N)=N/c2nc(C)cc(=O)[nH]2)cc1` gave MCF10A rereplic 1%, Chronic BCR inh 1%, Gal4-VP16 FLuc -8%, SW480 rerep -3%, RORgamma inh 3% and Giardia killer 9.
Screening Cc1cccc(-c2nc3scc(CCNS(=O)(=O)c4ccc(F)cc4C)n3n2)c1 returned Chronic BCR inh 29%.
`Cc1ncoc1C(=O)Nc1ncc([N+](=O)[O-])s1` gave MCF10A rereplic -1%, Chronic BCR inh inconclusive, Gal4-VP16 FLuc inconclusive, SW480 rerep -1%, RORgamma inh inconclusive and Giardia killer -87*.
Screening COc1ccc2nc(Sc3c([N+](=O)[O-])nc(C)n3Cc3ccccc3)[nH]c2c1 returned MCF10A rereplic inconclusive, Chronic BCR inh -9%, Gal4-VP16 FLuc -25%, SW480 rerep inconclusive, RORgamma inh inconclusive and Giardia killer -8.
For CCCC(NS(=O)(=O)c1ccc(-c2ccc(=O)[nH]n2)s1)c1cccs1 (centres undefined) the results were MCF10A rereplic 11%, Chronic BCR inh 13%, Gal4-VP16 FLuc 2%, SW480 rerep inconclusive, RORgamma inh -1% and Giardia killer 20.
CC1=C(C(=O)Nc2ccccc2)C(c2cccc(Cl)c2)n2nc(SCC(=O)c3ccc(C)cc3)nc2N1 (centres undefined) was read as Chronic BCR inh 5%.
O=c1ccc2cc(S(=O)(=O)N3CCN(c4ccccc4)CC3)ccc2[nH]1 was read as MCF10A rereplic -1%, Chronic BCR inh 9%, Gal4-VP16 FLuc 2%, SW480 rerep -11%, RORgamma inh -1% and Giardia killer 12.
For O=C(Nc1cccc(F)c1)c1ccc(S(=O)(=O)N2CCCCC2)cc1 the results were MCF10A rereplic 16%, Chronic BCR inh 9%, Gal4-VP16 FLuc -2%, SW480 rerep -4%, RORgamma inh 61% and Giardia killer -5.
For O=C(N/N=C\C=C\c1ccc2c(c1)OCO2)c1cccnc1 the results were MCF10A rereplic -8%, Chronic BCR inh inconclusive, Gal4-VP16 FLuc 11µM*, SW480 rerep inconclusive, RORgamma inh 5.6µM* and Giardia killer 1.
Screening Cc1ccc(C(=O)NC(=S)N2CCCCCC2)cc1 returned MCF10A rereplic 7%, Chronic BCR inh inconclusive, SW480 rerep 20% and Giardia killer -23.
Screening Cc1nc(N2CCN(C(=O)c3cnccn3)CC2)c2c3c(sc2n1)CC(C(C)(C)C)CC3 (centres undefined) returned MCF10A rereplic -4%, Chronic BCR inh 4%, Gal4-VP16 FLuc -6%, SW480 rerep 3%, RORgamma inh -14% and Giardia killer 11.
`CC1=CC2=NC(=O)/C(=C\c3cn(C)c4ccccc34)C(=N)N2O1` gave MCF10A rereplic -6%, Chronic BCR inh 1%, Gal4-VP16 FLuc -22%, SW480 rerep -2%, RORgamma inh -40% and Giardia killer 19.
Screening COc1ccc(S(=O)(=O)N(CC(=O)NCc2ccncc2)c2ccc(C)cc2)cc1Br returned MCF10A rereplic -19%, Chronic BCR inh -3%, Gal4-VP16 FLuc 19%, SW480 rerep -23%, RORgamma inh 4% and Giardia killer -5.
`Cc1c(C(=O)NCC2CCCO2)oc2ccc(Br)cc12` (centres undefined) gave MCF10A rereplic 4%, Chronic BCR inh 20%, SW480 rerep -1% and Giardia killer -7.
COc1ccccc1NC(=O)C(=O)N/N=C(\C)CC(=O)Nc1ccc(OCc2ccccc2)cc1 was read as MCF10A rereplic 17%, Chronic BCR inh inconclusive, Gal4-VP16 FLuc -6%, SW480 rerep -1%, RORgamma inh -40% and Giardia killer 10.
`Oc1ccc(-c2cn3cc(C(F)(F)F)ccc3n2)cc1` gave MCF10A rereplic 19%, Chronic BCR inh inconclusive, Gal4-VP16 FLuc 8.9µM*, SW480 rerep -2%, RORgamma inh 2.2µM* and Giardia killer inconclusive.
For Clc1ccc(-c2noc(CN(Cc3ccccn3)CC3CCCO3)n2)cc1 (centres undefined) the results were MCF10A rereplic 0%, Chronic BCR inh 13%, Gal4-VP16 FLuc -26%, SW480 rerep 1%, RORgamma inh 4µM* and Giardia killer -10.
`Clc1nc(-c2cccnc2)nc2scc(-c3ccccc3)c12` gave MCF10A rereplic 16µM*, Chronic BCR inh -15%, Gal4-VP16 FLuc 9%, SW480 rerep 12µM*, RORgamma inh inconclusive and Giardia killer 1.
`CCN(CC)CCNC(=O)c1ccc(Cl)c(S(=O)(=O)Nc2ccc(Cl)cc2)c1` gave MCF10A rereplic 18%, Chronic BCR inh -4%, Gal4-VP16 FLuc 20µM*, SW480 rerep -9%, RORgamma inh inconclusive and Giardia killer inconclusive.
For Cc1ccnc(Nc2nc(-c3ccc(F)cc3)cs2)c1 the results were MCF10A rereplic inconclusive, Chronic BCR inh inconclusive, Gal4-VP16 FLuc inconclusive, SW480 rerep -40%, RORgamma inh 11µM* and Giardia killer 0.
For CCCCCCSc1cccc(-c2nc3ccc(C)cn3c2NCc2ccccc2)c1 the results were MCF10A rereplic inconclusive, Chronic BCR inh 0%, SW480 rerep -7% and Giardia killer -14.
Screening O=C(COc1ccc(Cl)c(Cl)c1)NN1C(=O)C2C(C1=O)C1C=CC2C12CC2 (centres undefined) returned MCF10A rereplic 22%, Chronic BCR inh -1%, Gal4-VP16 FLuc 14%, SW480 rerep 1µM*, RORgamma inh 44% and Giardia killer 18.
CCOc1ncccc1C(=O)OCc1c(Cl)cccc1Cl was read as MCF10A rereplic -7%, Chronic BCR inh inconclusive, Gal4-VP16 FLuc -2%, SW480 rerep -6%, RORgamma inh -19% and Giardia killer -17.
